Experimental data published in PubChem BioAssay AID493170 (National Center for Advancing Translational Sciences (NCATS), 2011).
Records with an inconclusive call do not appear. Activity calls are given as the source filed them. The call rests on the fitted dose curve; in most records, active means well fitted inhibition curve with a large enough effect; inconclusive means small, poorly fitted or top-dose-only effect, or effect the other way; inactive means flat fitted curve, though single readings scatter.

Each compound was assayed against Ubiquitin carboxyl-terminal hydrolase 2 (Homo sapiens) (UniProt O75604) (assay: Ub-rhodamine 110 based assay for inhibitors Ubiquitin-specific Protease USP2a). Settings: USP2a Ub-rhodamine110 cleavage, fluorescence; series mostly up to 38.3 µM; activity change, negative = inhibition: at the top concentration.
Method in brief: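 5 nM USP2a preincubated with compounds for 30 min at RT in 20 mM Tris-HCl pH 8.0, 2 mM CaCl2, 2 mM beta-mercaptoethanol, 0.05% CHAPS. Cleavage of 150 nM Ub-rhodamine 110 read kinetically (Ex 485/Em 531) for 7 min.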
Further: nearly all actives have a fitted effect of over 50% in size.
On the % scale 0 is the no-effect control and ±100 the full control effect; potency means the concentration at half of the fitted maximal effect.

Sequence of Ubiquitin carboxyl-terminal hydrolase 2 (Homo sapiens) (O75604 whole entry, looked up): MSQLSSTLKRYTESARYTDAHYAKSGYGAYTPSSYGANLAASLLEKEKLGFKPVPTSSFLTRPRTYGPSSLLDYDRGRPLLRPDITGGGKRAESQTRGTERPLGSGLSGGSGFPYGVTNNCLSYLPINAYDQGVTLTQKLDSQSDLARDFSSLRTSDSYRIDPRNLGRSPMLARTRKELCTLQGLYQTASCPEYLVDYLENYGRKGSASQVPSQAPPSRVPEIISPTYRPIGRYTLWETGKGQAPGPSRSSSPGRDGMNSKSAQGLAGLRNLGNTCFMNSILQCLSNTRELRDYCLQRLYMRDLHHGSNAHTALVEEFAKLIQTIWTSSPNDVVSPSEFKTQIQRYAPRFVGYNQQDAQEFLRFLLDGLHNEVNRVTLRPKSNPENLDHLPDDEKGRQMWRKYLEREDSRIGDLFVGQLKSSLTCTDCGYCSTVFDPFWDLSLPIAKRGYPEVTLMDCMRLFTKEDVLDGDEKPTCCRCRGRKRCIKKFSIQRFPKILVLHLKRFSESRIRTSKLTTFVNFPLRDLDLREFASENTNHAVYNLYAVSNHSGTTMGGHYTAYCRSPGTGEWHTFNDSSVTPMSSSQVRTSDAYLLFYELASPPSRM

| Compound | activity change, negative = inhibition | Potency |
| --- | --- | --- |
| CN(c1cccc(NC(=O)Nc2cccc(Cl)c2)c1)S(C)(=O)=O | -7.59% (inactive) |  |
| CN1CCN(Cc2c(O)ccc3c(=O)c(Oc4ccccc4Cl)c(C(F)(F)F)oc23)CC1 | 3.93% (inactive) |  |
| O=C(C[n+]1cccc(C(=O)N/N=C/c2ccc(Br)cc2)c1)c1ccccc1 | -2.35% (inactive) |  |
| Cc1ccc(C(=O)Nc2nnc(CC(=O)N/N=C/c3ccc(O)c(O)c3)s2)cc1 |  | 4.47 µM (active) |
| Cc1cccc(NCc2nc(-c3ccccc3)no2)c1 | 0.203% (inactive) |  |
| COc1ccc(OC)c(Nc2ccc(Nc3cc(OC)ccc3OC)nn2)c1 | -14.2% (inactive) |  |
| Cc1ccc(C(=O)NCc2ccc3c(c2)OCO3)cc1N1CCCC1=O | -7.01% (inactive) |  |
| COc1ccc(N(C(=O)C(C)C)S(=O)(=O)c2ccc(Cl)cc2)cc1 | -17.7% (inactive) |  |
| C#CCOCCOCCOCCNc1nc(N2CCN(C(=O)CCCCCCCCCCNC(=O)[C@H](CCCCN)n3cc(CCO)nn3)CC2)nc(N2CCN(C(=O)CCCCCCCCCCNC(=O)[C@H](CCCCN)n3cc(C[C@@H](C)CC)nn3)CC2)n1 | -28.8% (inactive) |  |
| CCc1nnc(NC(=O)CSc2nccn2-c2cccc(C)c2)s1 | -13.4% (inactive) |  |
| O=C1CS/C(=C/C(=O)c2ccccc2)N1 | -10.4% (inactive) |  |
| O=C(CSc1ccc(Br)c2cccc(Cl)c12)Nc1ccc(S(=O)(=O)Nc2nccs2)cc1 |  | 3.55 µM (active) |
| N#CCC(=O)Nc1ccc(C(=O)OCC(=O)NCc2ccc3c(c2)OCO3)cc1 |  | 10 µM (active) |
| C=CC[C@@H](CC(=O)N(CCO)Cc1ccccc1)C(=O)NCCOC(=O)[C@H](CC=C)CC(=O)OC(C)(C)C | 2.02% (inactive) |  |
| CCc1ccc([C@@H]2CC=C(C(=O)O)[C@H](c3ccc(C(C)(C)C)cc3)N2S(=O)(=O)c2ccc(C)cc2)cc1 |  | 10 µM (active) |
| O=c1[nH]c(=S)[nH]c2c1C(c1ccc(Br)cc1)c1c([nH]c(=S)[nH]c1=O)O2 |  | 11.2 µM (active) |
| C=C1c2cccc(O)c2C(=O)C2C(=O)[C@]3(O)C(=O)C(C(N)=O)C(=O)[C@@H](N(C)C)[C@@H]3[C@@H](O)[C@H]12 (stereo not given in full) |  | 8.91 µM (active) |
| Nc1c(C(=O)Nc2ccc(Cl)cc2)oc2ccccc12 | -19.9% (inactive) |  |
| O=C(c1ccco1)N1CCN(C(c2cccs2)c2sc3ncnn3c2O)CC1 (stereo not given) | -4.24% (inactive) |  |
| Cc1cc(-c2csc(NCc3ccccc3)n2)c(C)n1C |  | 8.91 µM (active) |

| Compound | activity change, negative = inhibition | Potency |
| --- | --- | --- |
| CCCOc1ccc(/C=C2\SC(=S)N(CC3CCCO3)C2=O)cc1 (stereo not given) | -7.91% (inactive) |  |
| CCC1SC2=NC(C)=C(C(=O)OCCOC)C(c3ccc(C(=O)OC)cc3)N2C1=O (stereo not given) | -8.2% (inactive) |  |
| CCOc1ccccc1C(=O)N[C@H](C(=O)Nc1ccc(OC)c(S(=O)(=O)N2CCOCC2)c1)C(C)C | -7.42% (inactive) |  |
| Cc1ccc(C(=O)COC(=O)CNC(=O)CN2C(=O)c3ccccc3C2=O)cc1 | -12.6% (inactive) |  |
| Cc1cc(=O)oc(C)c1C(=O)NCCc1ccccc1 | -10.5% (inactive) |  |
| N=c1sccn1CC(=O)Nc1ccc(S(=O)(=O)N2CCOCC2)cc1 | 12.8% (inactive) |  |
| C=CCn1c(Br)nc2c1c(=O)n(C)c(=O)n2C | 15.6% (inactive) |  |
| C#CCOCCOCCOCCNc1nc(N2CCN(C(=O)CCCCCCCCCCNC(=O)[C@@H](CCSC)n3cc(CCO)nn3)CC2)nc(N2CCN(C(=O)CCCCCCCCCCNC(=O)[C@H](CCCN=C(N)N)n3cc(C[C@@H](C)CC)nn3)CC2)n1 |  | 10 µM (active) |
| Cc1nc2n(n1)CC(O)CS2 (stereo not given) | -3.3% (inactive) |  |
| CCOC(=O)Nc1nnc(CCc2ccccc2)s1 | 1.11% (inactive) |  |
| N#Cc1cccc(C(=O)N(CCc2ccccc2)Cc2cccs2)c1 | -2.85% (inactive) |  |
| CC[n+]1c(/C=C/N(C)c2ccccc2)n(-c2ccccc2)c2ccc(-c3nc4ccccc4s3)cc21 | -26.5% (inactive) |  |
| Fc1ccc(-c2nnn(Cc3nc4ccccc4s3)n2)cc1 | -19.1% (inactive) |  |
| CC(CN1CCCCC1)OC(=O)c1ccc(Cl)cc1 (stereo not given) | 1.02% (inactive) |  |
| O=C(Nc1cccc(C(F)(F)F)c1)/C(=C\c1ccco1)NC(=O)c1cccs1 | -4.02% (inactive) |  |
| COc1ccc(CCN2C(=O)/C(=C\c3ccco3)SC2=S)cc1OC | -10.5% (inactive) |  |
| CCC(CO)Oc1cc(NCc2cccc(C)c2)c2ncn(C(C)C)c2c1 (stereo not given) | -5.97% (inactive) |  |
| Cc1ccc(C(C(=O)NC2CCCC2)N2CCc3ccccc32)cc1 (stereo not given) | 6.95% (inactive) |  |
| CCCc1nc(SCC(N)=O)[nH]c(=O)c1CC | 0.11% (inactive) |  |
| CCN(CC)CCNc1nc(-c2ccccc2)c2c(c1C#N)CC(C)(C)OC2 | -1.63% (inactive) |  |
